From PubChem BioAssay (EPA / NIEHS)
Inconclusive results are not listed. Activity calls are given as the source filed them. How the source made its calls, unless noted: active means hit-call score of the fitted dose curve at least 0.9, where 1 is the maximum; inactive means score below 0.9.

Assays:
[1] = ATG_TAL_CIS: Attagene CIS-FACTORIAL HepG2 Assay for human TAL Basal Promoter (AID 2282966); conditions: HepG2 Attagene cis-factorial TAL promoter reporter; actives raise or lower the signal;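 further: background control endpoint measuring basal TAL promoter reporter mRNA not a specific factor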
Procedure, shortened: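 Endogenous transcription-factor activity is sensed in HepG2 cells through transfected cis-promoter reporter constructs. After 24 h dosing, reporter transcripts are quantified by RT-PCR and capillary electrophoresis. Gain or loss of signal is fitted relative to DMSO.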

[2] = ATG_TGFb_CIS: Attagene CIS-FACTORIAL HepG2 Assay for human Transforming Growth Factor (TGF) (AID 2282967); conditions: HepG2 Attagene CIS TGFb reporter, mRNA transcription; actives raise or lower the signal
Procedure, shortened: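 Transcript-level reporter readout: HepG2 transfectants, 24 h exposure, RNA to cDNA, reporter-specific PCR, fluorescent primer extension, capillary sizing against ROX standards. Gain- or loss-of-signal relative to DMSO.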

[3] = ATG_VDRE_CIS: Attagene CIS-FACTORIAL HepG2 Assay for human Vitamin D Receptor Element (VDRE) (AID 2282968); conditions: HepG2 VDRE cis-reporter transcription, actives raise or lower the signal
Procedure, shortened: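 Steps: transfect HepG2 with multiple reporter transcription units; dose chemicals 24 h; isolate RNA; RT-PCR; label with 6-FAM primer extension; HpaI digest; capillary electrophoresis. Curves fitted both directions against DMSO.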

[4] = biological target: X-box-binding protein 1 (Homo sapiens) (UniProt P17861); test: ATG_Xbp1_CIS: Attagene CIS-FACTORIAL HepG2 Assay for human X-box Binding Protein 1 (XBP1) (AID 2282972); conditions: HepG2 XBP1 cis-element reporter, Attagene multiplex; actives raise or lower the signal
Procedure, shortened: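 Human hepatoma HepG2, cis-element reporter system, 24 h treatment; mRNA quantified by RT-PCR/CE fluorescence; fit relative to DMSO.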

[5] = ATG_M_19_TRANS: Attagene TRANS-FACTORIAL HepG2 Assay for M19 Transcription Factor (Internal Marker) (AID 2282974; active means hit-call score of the fitted dose curve at least 0.9, where 1 is the maximum); conditions: HepG2 Attagene TRANS-FACTORIAL M19 internal marker reporter
Procedure, shortened: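 Transfected HepG2 (GAL4-UAS MRTUs), 24 h compound, TriZol RNA, DNase-treated RT, reporter PCR, FAM label, HpaI digest, CE fluorescence; gain vs DMSO.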

[6] = biological target: Androgen receptor (Homo sapiens) (UniProt P10275); test: ATG_AR_TRANS: Attagene TRANS-FACTORIAL HepG2 Assay for human Androgen Receptor (AR) (AID 2282973; active means hit-call score of the fitted dose curve at least 0.9, where 1 is the maximum); conditions: HepG2 Attagene TRANS-FACTORIAL AR reporter transcription
Procedure, shortened: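 Transfected HepG2, 24 h treatment, chimeric NR-Gal4 driving GAL4-UAS reporters. mRNA induction by RT-PCR/capillary electrophoresis fluorescence; DMSO as negative control and baseline.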

[7] = biological target: Estrogen receptor (Homo sapiens) (UniProt P03372); test: ATG_ERa_TRANS: Attagene TRANS-FACTORIAL HepG2 Assay for human Estrogen Receptor alpha (ERa) (AID 2282970; active means hit-call score of the fitted dose curve at least 0.9, where 1 is the maximum); conditions: HepG2 Attagene TRANS ERa GAL4 reporter, mRNA
Procedure, shortened: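 Transfected HepG2 cells carrying GAL4-UAS-driven reporter units were dosed for 24 hours. Total RNA was reverse-transcribed, reporter sequences PCR-amplified, FAM-labelled, HpaI-digested and resolved by capillary electrophoresis. Increases over DMSO control defined activity.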

[8] = biological target: Steroid hormone receptor ERR1 (Homo sapiens) (UniProt P11474); test: ATG_ERRa_TRANS: Attagene TRANS-FACTORIAL HepG2 Assay for human Estrogen-Related Receptor alpha (ERRa) (AID 2282971; active means hit-call score of the fitted dose curve at least 0.9, where 1 is the maximum); conditions: HepG2 Attagene TRANS reporter, ERRa transactivation
Procedure, shortened: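 HepG2 cells were transiently transfected with multiple GAL4-UAS reporter units, then dosed with compound for 24 h. Total RNA was reverse-transcribed, reporter cDNA PCR-amplified and fluorescently labelled, and fragments resolved by capillary electrophoresis; induction was compared with DMSO.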

[9] = ATG_GAL4_TRANS: Attagene TRANS-FACTORIAL HepG2 Assay for GAL4 (Internal Marker) (AID 2282976; active means hit-call score of the fitted dose curve at least 0.9, where 1 is the maximum); conditions: HepG2 Attagene TRANS GAL4 internal marker reporter
Procedure, shortened: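 Fluorescence from capillary electrophoresis of labelled RT-PCR products quantifies reporter mRNA induction after 24 h dosing of HepG2 cells carrying transfected GAL4-UAS reporter transcription units. Vehicle DMSO serves as baseline.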

[10] = biological target: Nuclear receptor subfamily 1 group I member 3 (Homo sapiens) (UniProt Q14994); test: ATG_CAR_TRANS: Attagene TRANS-FACTORIAL HepG2 Assay for human Constitutive Androstane Receptor (CAR) (AID 2282969; active means hit-call score of the fitted dose curve at least 0.9, where 1 is the maximum;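 further: activators raise reporter mRNA above DMSO so AC50 marks induction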); conditions: HepG2 Attagene TRANS-FACTORIAL CAR reporter
Procedure, shortened: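 Steps: transient transfection of HepG2 with multiple GAL4-UAS reporter units; 24 h compound incubation; RNA isolation, RT-PCR, 6-FAM primer extension, HpaI digest; capillary electrophoresis. Gain-of-signal relative to DMSO negative control.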

Measured: AC50

Chain of Estrogen receptor (Homo sapiens) (P03372 whole entry, looked up, the tested form may be a part): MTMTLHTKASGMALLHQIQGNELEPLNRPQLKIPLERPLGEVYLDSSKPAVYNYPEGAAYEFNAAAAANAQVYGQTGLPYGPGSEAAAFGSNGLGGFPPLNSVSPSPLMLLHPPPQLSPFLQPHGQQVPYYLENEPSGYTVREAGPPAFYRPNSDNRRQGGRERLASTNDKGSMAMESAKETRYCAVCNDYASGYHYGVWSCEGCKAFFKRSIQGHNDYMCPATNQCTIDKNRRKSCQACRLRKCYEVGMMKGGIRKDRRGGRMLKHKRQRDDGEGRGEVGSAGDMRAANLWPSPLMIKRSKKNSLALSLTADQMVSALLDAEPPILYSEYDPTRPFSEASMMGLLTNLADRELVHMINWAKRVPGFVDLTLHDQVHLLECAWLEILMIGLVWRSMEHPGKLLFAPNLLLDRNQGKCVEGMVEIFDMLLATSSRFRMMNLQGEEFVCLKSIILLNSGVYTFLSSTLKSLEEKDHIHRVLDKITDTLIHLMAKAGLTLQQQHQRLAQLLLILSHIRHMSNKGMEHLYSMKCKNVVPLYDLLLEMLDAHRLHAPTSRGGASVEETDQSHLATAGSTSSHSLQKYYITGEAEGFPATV
Chain of Nuclear receptor subfamily 1 group I member 3 (Homo sapiens) (Q14994 whole entry, looked up, the tested form may be a part): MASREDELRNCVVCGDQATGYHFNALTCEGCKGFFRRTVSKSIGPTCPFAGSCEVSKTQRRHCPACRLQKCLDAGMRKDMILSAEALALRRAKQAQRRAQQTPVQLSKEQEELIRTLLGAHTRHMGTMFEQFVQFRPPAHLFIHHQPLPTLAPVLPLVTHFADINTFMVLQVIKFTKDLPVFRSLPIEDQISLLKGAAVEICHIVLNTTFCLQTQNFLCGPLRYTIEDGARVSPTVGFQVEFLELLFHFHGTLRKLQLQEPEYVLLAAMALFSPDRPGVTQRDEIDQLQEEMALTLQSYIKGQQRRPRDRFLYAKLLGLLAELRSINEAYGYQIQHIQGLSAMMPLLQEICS
Chain of Steroid hormone receptor ERR1 (Homo sapiens) (P11474 whole entry, looked up, the tested form may be a part): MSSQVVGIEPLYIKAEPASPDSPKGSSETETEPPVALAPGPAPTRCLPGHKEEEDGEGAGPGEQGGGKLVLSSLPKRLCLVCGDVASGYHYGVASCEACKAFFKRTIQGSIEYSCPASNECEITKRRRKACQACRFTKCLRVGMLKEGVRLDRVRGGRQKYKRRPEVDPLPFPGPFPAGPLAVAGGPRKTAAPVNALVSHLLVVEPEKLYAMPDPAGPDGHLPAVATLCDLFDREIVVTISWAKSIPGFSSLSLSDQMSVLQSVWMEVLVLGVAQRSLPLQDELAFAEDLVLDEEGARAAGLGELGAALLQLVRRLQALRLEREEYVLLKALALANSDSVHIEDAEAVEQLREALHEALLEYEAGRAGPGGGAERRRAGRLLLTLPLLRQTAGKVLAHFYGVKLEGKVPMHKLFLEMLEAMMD
Chain of Androgen receptor (Homo sapiens) (P10275 whole entry, looked up, the tested form may be a part): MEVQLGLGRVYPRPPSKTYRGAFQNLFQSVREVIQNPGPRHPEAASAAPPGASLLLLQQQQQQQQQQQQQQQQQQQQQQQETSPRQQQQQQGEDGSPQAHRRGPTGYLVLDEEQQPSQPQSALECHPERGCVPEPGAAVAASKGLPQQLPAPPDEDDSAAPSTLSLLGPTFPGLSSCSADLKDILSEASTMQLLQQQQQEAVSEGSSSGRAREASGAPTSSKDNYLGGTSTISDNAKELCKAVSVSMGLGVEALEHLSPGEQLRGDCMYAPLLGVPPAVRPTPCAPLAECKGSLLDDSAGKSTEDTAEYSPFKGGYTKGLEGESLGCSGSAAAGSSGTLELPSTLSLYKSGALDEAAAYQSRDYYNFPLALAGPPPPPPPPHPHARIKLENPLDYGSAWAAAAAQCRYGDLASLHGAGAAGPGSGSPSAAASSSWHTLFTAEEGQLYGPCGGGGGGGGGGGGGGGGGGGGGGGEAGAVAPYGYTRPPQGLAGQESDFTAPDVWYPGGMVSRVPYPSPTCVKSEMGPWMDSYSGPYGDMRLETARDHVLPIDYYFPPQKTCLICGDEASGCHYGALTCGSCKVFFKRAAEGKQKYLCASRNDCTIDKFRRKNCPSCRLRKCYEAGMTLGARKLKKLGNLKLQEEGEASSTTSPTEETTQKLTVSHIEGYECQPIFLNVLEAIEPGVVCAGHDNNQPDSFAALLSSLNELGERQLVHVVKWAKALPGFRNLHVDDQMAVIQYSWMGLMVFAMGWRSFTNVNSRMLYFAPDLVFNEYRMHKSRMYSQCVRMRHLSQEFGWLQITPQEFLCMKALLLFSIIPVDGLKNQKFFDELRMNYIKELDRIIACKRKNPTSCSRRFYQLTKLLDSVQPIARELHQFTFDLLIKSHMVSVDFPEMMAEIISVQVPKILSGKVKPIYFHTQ
Chain of X-box-binding protein 1 (Homo sapiens) (P17861 whole entry, looked up): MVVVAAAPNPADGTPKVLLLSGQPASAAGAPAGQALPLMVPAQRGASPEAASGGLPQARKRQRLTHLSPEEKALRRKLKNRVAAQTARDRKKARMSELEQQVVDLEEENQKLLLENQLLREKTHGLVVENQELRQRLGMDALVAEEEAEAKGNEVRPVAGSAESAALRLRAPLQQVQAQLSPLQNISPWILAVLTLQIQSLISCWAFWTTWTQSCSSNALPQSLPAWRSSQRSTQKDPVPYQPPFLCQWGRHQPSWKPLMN

O=C(O)C(F)(F)C(F)(F)C(F)(F)C(F)(F)C(F)(F)C(F)(F)F
inactive: [1] | [2] | [3] | [4] | [5]

O=CC=O
inactive: [1] | [2] | [4] | [6]

COc1ccc(C=O)cc1OC
inactive: [1] | [2] | [8] | [4] | [5]
active: [7] 58.6 µM

ClC(Cl)=C(Cl)C(Cl)=C(Cl)Cl
inactive: [1] | [2] | [5]

COc1ccc(OC)c(C=O)c1
inactive: [1] | [2] | [3] | [5] | [9]

COP(=S)(OC)Oc1cc(Cl)c(Cl)cc1Cl
active: [2] 79.6 µM
inactive: [1] | [10] | [4] | [6]

Cc1ccccc1N
inactive: [1] | [2] | [4] | [5]

CC(=[OH+])/C=C(/C)[O-].CC(=[OH+])/C=C(/C)[O-].CC(=[OH+])/C=C(/C)[O-].[Fe]
inactive: [1] | [2] | [3] | [5]

C[C@]12CC[C@H](O)CC1=CC[C@@H]1[C@@H]2CC[C@]2(C)C(=O)CC[C@@H]12
inactive: [1] | [2] | [3] | [5] | [9]

O=C(O)C(Cl)(Cl)Cl
inactive: [1] | [2] | [3] | [4] | [5] | [9]

C=CC(=O)N(C)C
inactive: [1] | [2] | [3] | [5]

O=P(O)(O)CN(CP(=O)(O)O)CP(=O)(O)O
inactive: [1] | [2] | [3] | [5]

CCC(=O)C(CC(C)N(C)C)(c1ccccc1)c1ccccc1 (centres undefined)
inactive: [1] | [2] | [7] | [4] | [6] | [5]

Cc1ccccc1C(=O)Nc1cccc(OC(C)C)c1
inactive: [1] | [2] | [4] | [6] | [5]

C=CCc1ccc(OC)cc1
inactive: [1] | [2] | [10]

N#CCc1ccc(Cl)cc1
inactive: [1] | [2] | [3] | [9]

Cc1cc(Cl)ccc1O[C@H](C)C(=O)O
inactive: [1] | [2] | [4]

COS(=O)(=O)c1ccc(C)cc1
inactive: [1] | [2] | [3] | [6] | [5] | [9]

Clc1ccc(COC(Cn2ccnc2)c2ccc(Cl)cc2Cl)cc1 (centres undefined)
inactive: [1] | [2] | [10] | [6]

OCC(O)CCl (centres undefined)
inactive: [1] | [2] | [3] | [9]

NC(=S)Nc1ccccc1
inactive: [1] | [2] | [3] | [5] | [9]

CC(C)(OO)c1ccccc1
inactive: [1] | [2] | [3] | [4] | [5]

Clc1nc(Cl)nc(Cl)n1
inactive: [1] | [2] | [3] | [4] | [9]

ClCCBr
inactive: [1] | [2] | [10] | [8]

O=[N+]([O-])c1ccc(O)c([N+](=O)[O-])c1
inactive: [1] | [2] | [8]

C[C@H]1CCCC(=O)CCC/C=C/c2cc(O)cc(O)c2C(=O)O1
inactive: [1] | [2] | [6]

C[C@@H](Oc1ccc(Cl)cc1Cl)C(=O)O
inactive: [1] | [2] | [3] | [4] | [5] | [9]

Cc1cc(=O)[nH]o1
inactive: [1] | [2] | [7] | [6] | [9]

CC(C)(C)c1cc(O)ccc1O
active: [7] 33.6 µM | [4] 109 µM
inactive: [1] | [2]

CCOP(OCC)OCC
inactive: [1] | [2] | [10] | [4] | [9]

O=C1CCCN1
inactive: [1] | [2] | [10] | [4] | [5] | [9]

COP(=O)(OC)O/C(=C\Cl)c1cc(Cl)c(Cl)cc1Cl
inactive: [2] | [4] | [6] | [5]
active: [1] 100 µM | [7] 5.86 µM

CCOC(=O)CP(=O)(OCC)OCC
inactive: [1] | [2] | [8] | [4] | [5]

C=CC(=O)OCCCCCC(C)C
inactive: [1] | [2] | [3] | [6] | [5]

Cc1ccc2ccccc2c1C
not listed: [3] | [8] | [9]
inactive: all other assays above
